From PubChem
Avidin bead fluor: compound fluoresces at 488/530 nm on avidin beads | 0.38% of 220,000 active | compound fluorescence 488/530 nm, flow cytometry; hits give high values | fluorescence (KMESF) at 10 µM | AID 1775; in the data active means fluorescence above about 47
GSH fluor: compound fluoresces at 488/530 nm on GSH beads | GSH beads flow cytometry, compound fluorescence 488/530 nm; hits give high values | fluorescence (KMESF) at 10 µM | AID 1776 | 0.25% of 190,000 active; in the data active means fluorescence above about 89;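 further: glutathione beads carrying GST-tagged Bcl family fusion proteins plus one bare bead set; values are compound well signal with DMSO vehicle wells as background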
RGS16-Gao: regulators of human RGS16-Galphao interaction; bead-based flow cytometry RGS16-Galphao binding, fluorescence; actives lie on both sides; binding response (% of control), % at 10 µM; 0.38% of 220,000 active; O15492+P09471; AID 1441; call rule not given here;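 further: Galphao activated by GDP with aluminum fluoride before binding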
Target sequence (O15492 whole entry, looked up): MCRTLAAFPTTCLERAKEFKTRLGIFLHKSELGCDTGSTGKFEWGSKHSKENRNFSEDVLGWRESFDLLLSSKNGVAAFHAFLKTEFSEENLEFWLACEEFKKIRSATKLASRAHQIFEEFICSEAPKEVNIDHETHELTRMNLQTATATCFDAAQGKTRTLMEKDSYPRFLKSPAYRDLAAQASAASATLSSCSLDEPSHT
Target sequence (P09471 whole entry, looked up): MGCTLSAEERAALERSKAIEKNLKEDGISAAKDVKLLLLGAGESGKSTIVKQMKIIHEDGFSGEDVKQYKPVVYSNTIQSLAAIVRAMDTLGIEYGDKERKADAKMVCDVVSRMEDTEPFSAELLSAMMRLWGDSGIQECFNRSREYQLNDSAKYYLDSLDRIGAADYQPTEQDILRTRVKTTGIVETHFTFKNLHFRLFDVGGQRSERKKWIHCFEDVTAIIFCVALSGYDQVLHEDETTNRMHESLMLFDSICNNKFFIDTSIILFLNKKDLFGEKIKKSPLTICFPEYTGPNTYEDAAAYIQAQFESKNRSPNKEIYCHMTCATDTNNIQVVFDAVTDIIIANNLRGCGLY
RGS8-Gao reg: human RGS8-Galphao interaction regulation; P09471; multiplexed bead flow cytometry, RGS8-Galphao binding; actives lie on both sides; response (percent of control binding), % at 10 µM; 0.34% of 220,000 active; in the data active means response below about 60% or above about 140%; inactive means in between;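 further: Galphao activated as the GDP aluminium fluoride complex binding bead-coupled RGS8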
Target sequence (P09471 whole entry, looked up): as above
RGS7-Gao: modulates binding of RGS7 to human Galphao; P09471; Multiplexed bead flow cytometry; actives lie on both sides; binding response (% of control), % at 10 µM; 0.35% of 220,000 active; AID 1439; in the data active means binding response below about 49% or above about 150%; inconclusive means no clear call, values can overlap the other calls; inactive means in between;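 further: fluorescent Galphao held in activated GDP-AlF4 state binding bead-coupled RGS7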
RGS4-Gao reg: modulates binding of RGS4 to human Galphao; Multiplexed bead flow cytometry; actives lie on both sides; binding response (% of control), % at 10 µM; 0.33% of 220,000 active; AID 1415; in the data active means binding response below about 49% or above about 150%; inactive means in between;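 further: fluorescent Galphao activated with aluminum fluoride binding bead-coupled RGS4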
Active calls of the source: *; ? = inconclusive; · = no result shown; ! = not confirmed by another sample; [ ] = remark or other dose. Only some compounds are listed: those with a hit (about 1.2% of all), similar ones and a draw of the others.

SMILES | Avidin bead fluor | GSH fluor | RGS16-Gao | RGS8-Gao reg | RGS7-Gao | RGS4-Gao reg
COC(=O)CNC(=O)COC(=O)c1cc(Cl)cc(Cl)c1N | 31 | 22 | 100 | 98 | 102 | 100
Cc1ccnc2nc(C(=O)Nc3nccs3)nn12 | 6 | 253* | 106 | 100 | 102 | 99
Clc1ccccc1-c1csc(Nc2cccnc2)n1 | 6 | · | 92 | 97 | ? | 93
O=C(NCc1cccnc1)c1ccccc1Br | 14 | 22 | 102 | 99 | 101 | 102
COc1ccc(CCNC(=O)c2cc(-c3cc(C)c(C)cc3O)n[nH]2)cc1OC | 90* | 22 | 105 | 97 | 132 | 109
CCOC(=O)/C=C1\SCC(=O)N1Cc1nnc(-c2ccccc2Br)o1 | 50* | 22 | 98 | 98 | 101 | 98
CCCC(=O)Nc1nc2c(C)c(Cl)ccc2s1 | 6 | · | 96 | 97 | ? | 94
CC(=O)Nc1nc(CC(C)C)cc(-c2ccco2)c1C#N | 57* | 21 | 102 | 101 | 109 | 105
Cn1c(=O)n(Cc2ccccc2)c(=O)c2c1nc1n2CCS1 | 6 | 266* | 102 | 98 | 100 | 96
Cc1c2cc(O)c(=O)cc-2oc2cc(O)c(O)cc12 | 6 | · | 90 | 31*! | -4.9*! | 25*!
CN1C(=O)c2ccccc2Sc2ccc(NC(=O)N3CCCC3)cc21 | 29 | 23 | 104 | 103 | 102 | 106
Cc1ccc(S(=O)(=O)Nc2ccc3nc(N)sc3c2)cc1 | 49* | 27 | 100 | 100 | 108 | 99
Cc1nn2c(=S)[nH]nc2[nH]c1=O | 8 | 24 | 103 | 103 | ? | 102
Cc1cnc(NC(=O)CSc2nnc(-c3cccs3)n2C)s1 | 7 | 269* | 92 | 95 | 94 | 90
COc1cc(N2CN=c3s/c(=C\c4ccccn4)c(=O)n3C2)cc(OC)c1OC | 9 | 265* | 107 | 102 | 106 | 110
Fc1ccc2c(Cl)c(-c3nnc(-c4cccs4)o3)sc2c1 | 7 | 255* | 101 | 100 | 101 | 99
CC(/C=N/n1c(-c2ccc(C)cc2)n[nH]c1=S)=C\c1ccco1 | 11 | 17 | 105 | 99 | 105 | 96
C=CCn1c2ccccc2c2nnc(SCC(=O)NC(C(=O)OC)C(C)C)nc21 (stereo not given) | 119* | 23 | 121 | 96 | 139 | 123
O=C(CCN1CCCCC1)Nc1ccc(Br)cc1 | 49* | 20 | 103 | 102 | 108 | 104
CCc1nc(C)ccc1OC(=O)C12CC3CC(CC(C3)C1)C2 | 21 | 11 | 101 | 99 | 100 | 101
O=c1[nH]c(CSc2nc3ccccc3o2)nc2c1cnn2-c1ccccc1 | 8 | 255* | 106 | 103 | 101 | 101
COc1ccccc1NC(=O)Nn1cnnc1 | 4 | 242* | 73 | 95 | 91 | 93
CCC(C)NS(=O)(=O)c1ccc(OCC(=O)Nc2ccc3c(c2)OCCO3)cc1 (stereo not given) | 13 | 36 | 110 | 103 | 98 | 102
O=C(CC1C(=O)NCCN1C(=O)Nc1ccccc1)Nc1ccc2c(c1)OCCO2 (stereo not given) | 60* | 19 | 101 | 102 | 108 | 101
Cc1cc(Nc2ncc(Cl)cc2Cl)n(-c2ccccn2)n1 | 7 | 268* | 118 | 107 | 100 | 102
SMILES | Avidin bead fluor | GSH fluor | RGS16-Gao | RGS8-Gao reg | RGS7-Gao | RGS4-Gao reg
O=S(=O)(Cc1ccc(Cl)cc1)N1CCN(Cc2ccc3c(c2)OCO3)CC1 | 10 | · | 94 | 100 | ? | 96
Cc1ccnc2nc(C(=O)Nc3cc(Cl)ccc3N3CCOCC3)nn12 | 11 | 33 | 98 | 99 | 99 | 98
O=C(NCC(=O)N(c1cccnc1)C(C(=O)NC1CCCC1)c1ccco1)c1cccs1 (stereo not given) | 57* | 28 | 101 | 101 | 113 | 105
Cc1nc2sc(C(c3ccccc3)N3CCN(C(=O)c4ccco4)CC3)c(O)n2n1 (stereo not given) | 7 | 71 | 102 | 102 | 103 | 101
CCOc1ccc(C(=O)NCC(=O)OCC(=O)Nc2ccccc2OCC)cc1 | 11 | 8 | 103 | 105 | 106 | 107
O=C(Nc1ccc(Cl)cc1)C1=Cc2cc(Cl)ccc2OC1 | 48* | 13 | 102 | 97 | 104 | 101
O=C(Nc1ccccc1NS(=O)(=O)c1ccc(F)cc1)C1CCCC1 | 10 | 16 | 97 | 99 | ? | 99
CN(C)c1nc(N)c([N+](=O)[O-])c(NCc2ccccc2)n1 | 2 | 9 | 101 | 102 | 103 | 104
Cc1nn(C(=O)c2cccs2)c(C)c1CN1C(=O)c2ccccc2C1=O | 7 | 40 | 101 | 102 | 96 | 104
COc1ccc(Cl)cc1-c1nc(SCC(N)=O)n[nH]1 | 6 | · | 100 | 100 | ? | 101
O=C(NC1CCCc2ccccc21)c1cccnc1 (stereo not given) | 7 | 256* | 106 | 101 | 103 | 102
COc1cccc(OC)c1OCCCN1CCOCC1 | 11 | 16 | 104 | 101 | 99 | 102
O=C(NCc1cccc(Cl)c1)c1cnccn1 | 16 | 34 | 106 | 103 | 105 | 102
O=C(N/N=C/c1ccc(-c2ccccc2[N+](=O)[O-])o1)c1cncc(Br)c1 | 83* | 6 | 23 | 80 | 78 | 85
CC(C)c1ccccc1OCCCCCNCCO | 48* | 23 | 105 | 100 | 109 | 105
Cc1cc(N2CCOCC2)c2c(N)c(C)cc(C)c2n1 | 61* | 26 | 103 | 99 | 148 | 106
CC(C)N(c1ccccc1)c1ccc(NC(=O)C2CCCO2)cc1 (stereo not given) | 7 | 266* | 95 | 103 | 99 | 97
CC(Sc1nnc(NCc2ccccc2)s1)C(=O)Nc1ccc2c(c1)C(=O)c1ccccc1C2=O (stereo not given) | 2 | 5 | 94 | 95 | 104 | 98
Cc1cc(NC(=O)C2(c3ccccc3)CCCC2)no1 | 59* | 16 | 160 | 113 | 135 | 136
NS(=O)(=O)c1ccc(NC=C2C(=O)OC3(CCCCC3)OC2=O)cc1 | 29 | 23 | 102 | 100 | 101 | 98
Cc1ccc(NS(=O)(=O)c2ccc3c(c2)NC(=O)CC(=O)N3)cc1C | 58* | 26 | 107 | 98 | 111 | 99
CN(C)c1ccc(C2NCCS2)cc1 (stereo not given) | 9 | 11 | 21* | 47* | 27* | 15*
Cc1ccc(C(=O)NCCCn2ccnc2)cc1[N+](=O)[O-] | 10 | 9 | 102 | 103 | 104 | 98
Cc1cc(N(C)/N=C/c2ccccc2)nc(-c2ccccc2O)n1 | 10 | 8 | 110 | 103 | 101 | 101
COc1cccc(C(=O)NN2C(=S)N(c3ccccc3)C(=O)C2CC(N)=O)c1 (stereo not given) | 7 | · | 104 | 103 | ? | 101
O=C(COc1ccc(Cl)cc1Cl)N/N=C1\CCCc2ccccc21 | 2 | 27 | 5 | 23* | 27* | 34*
